Assay [1] can be described thus: NCI Yeast Anticancer Drug Screen. Data for the rad50 strain (AID 155).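 Note: 0% = growth of vehicle-only cultures of the same strain.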 The settings on record: S. cerevisiae rad50 strain growth inhibition, hits give high values; at 50.0 µM unless noted. In short, it runs like this:
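Relative growth inhibition (compound vs vehicle) was measured in yeast with a defined repair-gene alteration.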

The nature of assay [2]: NCI Yeast Anticancer Drug Screen. Data for the mec2-1 strain (AID 157). The settings on record: S. cerevisiae mec2-1 strain, hits give high values; at 50.0 µM unless noted. The gist of the method: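 Using mec2-1 yeast: add compound, measure growth, express inhibition versus vehicle-treated cultures.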
Assay [3] in a line: NCI Yeast Anticancer Drug Screen. Data for the sgs1 mgt1 strain (AID 161).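 Note: 0% = growth of cultures given vehicle only.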 Conditions: S. cerevisiae sgs1 mgt1 strain, hits give high values; at 50.0 µM unless noted. The gist of the method:
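Yeast cells carrying a defined DNA-repair defect were exposed to test compounds. Growth inhibition was measured relative to vehicle-treated controls.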

Assay [4] can be described thus: NCI Yeast Anticancer Drug Screen. Data for the cln2 rad14 strain (AID 165).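 Note: 0% = growth equal to vehicle treated cultures.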 The settings on record: S. cerevisiae cln2 rad14 strain, hits give high values; at 50.0 µM unless noted. In short, it runs like this: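 Yeast strain cln2 rad14, bearing defects in cell cycle control and DNA repair, serves as the test system; values reflect growth inhibition compared with vehicle.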

Assay [5] is described as follows: NCI Yeast Anticancer Drug Screen. Data for the bub3 strain (AID 167). The settings on record: S. cerevisiae bub3 mutant strain, hits give high values; at 50.0 µM unless noted. The gist of the method: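 Screening used yeast with an engineered genetic alteration affecting cell cycle control. Compound-exposed cultures were compared with vehicle cultures, and reduced growth was taken as inhibition.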

A short description of assay [6]: NCI Yeast Anticancer Drug Screen. Data for the mlh1 rad18 strain (AID 175). Conditions: S. cerevisiae mlh1 rad18 strain growth inhibition, hits give high values; at 50.0 µM unless noted. The gist of the method:
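Steps: expose repair-defective yeast to compound; measure growth; express inhibition against vehicle-treated controls.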

This is part of a sample that, as a whole, favours compounds with a hit. Of some 79,000 tested, about 15% had one in any assay. Unmarked numbers belong to inactive results. Active and inactive are the calls of the source. Cut-off read from the data, not from the text of the source: active = growth inhibition above about 70%; inactive = the rest.

Turning to `Cc1cnc2ccccc2n1` (tested in a mixture with another compound), the growth inhibition in assay [1] is -1.5%; in assay [2], 4.35%; in assay [3], -5.25%; in assay [4] it was 8%; in assay [5] it was -2.1%; in assay [6], 24.8%.
Consider `Nc1nc(-c2ccco2)cc(-c2ccco2)n1`, for which the growth inhibition is -23.4% in assay [1]; -23.2% in assay [2]; -18.8% in assay [3]; 12.8% in assay [4]; -20.1% in assay [5]; -31.1% in assay [6].
In the case of `Cc1ccc2c(c1)C(C)(C)C(C)(C)C2(C)C`, the growth inhibition in assay [1] was 1.5%; in assay [2], -0.8%; in assay [3] it was -0.05%; in assay [4], 0.4%; in assay [5], 3.8%; in assay [6] it was -0.1%.
For the compound `S=C(c1ccco1)N1CCOCC1`, the growth inhibition in assay [1] was 14.8%; in assay [2], 12%; in assay [3] it was 25.1%; in assay [4] it was 12.7%; in assay [5] it was 16.2%; in assay [6], 10.8%.
Turning to `N#CC(c1ccccc1)c1ccc(C(c2ccccc2)(c2ccccc2)C(C#N)c2ccccc2)cc1` (stereo not given), the growth inhibition in assay [1] was 17.4%; in assay [2], 8.55%; in assay [3] it was 13.9%; in assay [4], 19.3%; in assay [5], -4.8%; in assay [6], 5.1%.
For the compound `CC(=O)CSc1c(-c2ccccc2)c(=O)n(-c2ccccc2)c(=S)n1-c1ccccc1`, the growth inhibition in assay [1] is -3.8%; in assay [2] it was -10.1%; in assay [3] it was -13.2%; in assay [4] it was -2.3%; in assay [5], -8.5%; in assay [6], 3.85%.
With `CN1C(=O)n2c(nc3ccccc32)C(Cl)(Cl)C1=O`, the growth inhibition in assay [1] was 13.8%; in assay [2], 10.3%; in assay [3], 3.25%; in assay [4], 20.4%; in assay [5], 34.7%; in assay [6], 42%.
On to `CCc1cccc(CC)c1NC(=O)OCCN(CC)CC`, for which the growth inhibition was -3.8% in assay [1]; -16.9% in assay [2]; 10.4% in assay [3]; 16.8% in assay [4]; 11.6% in assay [5]; 4.15% in assay [6].
Take `Nc1ncc2c(=O)[nH][nH]c(=O)c2n1`: the growth inhibition in assay [1] is 34.9%; in assay [2], 31.6%; in assay [3], 16.6%; in assay [4] it was 12.4%; in assay [5], 3.4%; in assay [6], -5.5%.
For the compound `O=C(CC(CC(=O)C(c1ccccc1)c1ccccc1)c1ccccc1)C(c1ccccc1)c1ccccc1`, the growth inhibition in assay [1] is 45.9%; in assay [2], 18%; in assay [3], 61.9%; in assay [4], -0.6%; in assay [5], -8.3%; in assay [6], 29.6%.
As for `CCc1cccc(CC)c1NC(=S)N/C=C(\C#N)S(=O)(=O)c1ccc(C)cc1`, the growth inhibition in assay [1] was -4.8%; in assay [2] it was -10.6%; in assay [3], 17.4%; in assay [4] it was -15.4%; in assay [5], -5.5%; in assay [6], -20.5%.
Take `CCCCCN1C(=O)c2ccccc2C1=O`: the growth inhibition was 23.1% in assay [1]; 10.5% in assay [2]; 6.4% in assay [3]; 5.15% in assay [4]; 6.3% in assay [5]; -0.55% in assay [6].
For `CCCN(CCC)CC(O)c1ccc(Cl)c2ccccc12` (stereo not given), the growth inhibition was 1.85% in assay [1]; -30.1% in assay [2]; 21.1% in assay [3]; -35.3% in assay [4]; -17.9% in assay [5]; -9.55% in assay [6].
As for `CCC(O)(c1ccccc1)C(O)(CC)c1ccccc1` (stereo not given), the growth inhibition is 15.8% in assay [1]; 8.9% in assay [2]; -2.05% in assay [3]; 22.8% in assay [4]; -13% in assay [5]; 23.3% in assay [6].
On to `NC(N)=NC(N)=Nc1ccc(S(=O)(=O)O)cc1`, for which the growth inhibition in assay [1] was -4.7%; in assay [2], -26.9%; in assay [3], -47%; in assay [4], -22.7%; in assay [5] it was -29.6%; in assay [6], -11.8%.
Regarding `CS(=O)(=O)c1ncc(Br)cn1`, the growth inhibition was 15.6% in assay [1]; -6.85% in assay [2]; 5.45% in assay [3]; 17.1% in assay [4]; 6.4% in assay [5]; 7.75% in assay [6].
With `C#CCOC(=O)c1ccccc1`, the growth inhibition was 1.15% in assay [1]; -5.15% in assay [2]; 0.6% in assay [3]; -24.2% in assay [4]; 3.5% in assay [5]; 0% in assay [6].
As to `CC(=O)c1oc2cc([N+](=O)[O-])c3ccccc3c2c1C`, the growth inhibition in assay [1] was 14.7%; in assay [2] it was -8.55%; in assay [3] it was 26.3%; in assay [4], 11.6%; in assay [5], -5.35%; in assay [6], 40.1%.
Regarding `CCOC(=O)c1ccc2c(c1)C(=O)c1cc([N+](=O)[O-])ccc1-2`, the growth inhibition is 2.85% in assay [1]; 13.2% in assay [2]; 4.8% in assay [3]; 10.6% in assay [4]; 26.7% in assay [5]; 23.1% in assay [6].
Turning to `Clc1cccc(C2SCc3nc4ccccc4n32)c1` (stereo not given), the growth inhibition is 17% in assay [1]; -3.95% in assay [2]; 46.1% in assay [3]; 15.3% in assay [4]; 5.9% in assay [5]; 32.1% in assay [6].
Consider `NC1N=Nc2ccccc21` (stereo not given), for which the growth inhibition in assay [1] is 0.05%; in assay [2], -5.95%; in assay [3] it was 13.3%; in assay [4] it was 4.3%; in assay [5] it was -1.6%; in assay [6], 41.3%.
Turning to `Cn1cnc2ncnc(Cl)c21`, the growth inhibition in assay [1] was 1.85%; in assay [2] it was -3.45%; in assay [3], 9.8%; in assay [4], -19.1%; in assay [5] it was -52.1%; in assay [6], -26.9%.
`CC1=C(c2ccccc2)OC(c2ccccc2)=C[P+]1(c1ccccc1)c1ccccc1`: the growth inhibition in assay [1] is 97.8% (active); in assay [2], 99.5% (active); in assay [3], 99.4% (active); in assay [4], 99.3% (active); in assay [5], 99.3% (active); in assay [6], 99.2% (active).
For `CN(C)CCN1CC2Cc3ccccc3C1c1ccccc12` (stereo not given), the growth inhibition is 24.1% in assay [1]; -6.5% in assay [2]; -3.5% in assay [3]; 28.9% in assay [4]; 43.4% in assay [5]; 9.1% in assay [6].
Consider `COc1cccc(N)c1N`, for which the growth inhibition in assay [1] is 21.4%; in assay [2], -15.2%; in assay [3], -3.6%; in assay [4], 4.6%; in assay [5], -16.9%; in assay [6] it was -9.2%.
Regarding `O=C(CCCC(=O)N/N=C/c1ccccc1O)N/N=C\c1ccccc1O`, the growth inhibition in assay [1] is 4.55%; in assay [2], -6.65%; in assay [3], -20.4%; in assay [4], 3.35%; in assay [5], -3.5%; in assay [6], -12.9%.
In the case of `O=C1c2ccccc2C(=O)N1c1ccc(OCCN2CCCCC2)cc1`, the growth inhibition was 11.8% in assay [1]; -1.7% in assay [2]; 7.45% in assay [3]; 37.5% in assay [4]; -2.05% in assay [5]; 18.4% in assay [6].
For the compound `O=C1NCC2(CCN(CCCC3(c4ccc(F)cc4)OCCO3)CC2)N1c1ccccc1`, the growth inhibition is -14.1% in assay [1]; -0.05% in assay [2]; -1.55% in assay [3]; 1.4% in assay [4]; 6.4% in assay [5]; 1.55% in assay [6].
For `COC(=O)C1=C2C3(O)CC4CC5C3CCC(C)N5C24C2CCCC(OC)C2C1OC(=O)c1ccccc1` (stereo not given), the growth inhibition is -2.1% in assay [1]; -27.1% in assay [2]; 17.9% in assay [3]; 8.9% in assay [4]; 0.7% in assay [5]; 24.1% in assay [6].
`OCCCCCCCl`: the growth inhibition in assay [1] is -28.8%; in assay [2], -24.8%; in assay [3] it was -11.6%; in assay [4], -6.65%; in assay [5], -3.05%; in assay [6] it was 3.6%.
`Cc1cccc(/C=N/NC(=S)NC(C)(C)C)n1`: the growth inhibition is -17.4% in assay [1]; -32.4% in assay [2]; -4.45% in assay [3]; 0.1% in assay [4]; 15.8% in assay [5]; -27.1% in assay [6].
In the case of `CC/C=N\N1C(N)=C(C#N)C(C#N)(C#N)C1CC` (stereo not given), the growth inhibition was 6.05% in assay [1]; 10.2% in assay [2]; -18.9% in assay [3]; 4.75% in assay [4]; -12.8% in assay [5]; -27.9% in assay [6].
As to `CCOC(=O)c1[nH]c(-c2[nH]c(-c3[nH]c(-c4[nH]c(C(=O)OCC)c(C)c4C(=O)OCC)c(C(=O)OCC)c3C)c(C)c2C(=O)OCC)c(C(=O)OCC)c1C`, the growth inhibition in assay [1] is -24.7%; in assay [2], -16%; in assay [3], -21.3%; in assay [4], 6.85%; in assay [5], -14.1%; in assay [6], -74%.
On to `CCOC(=O)c1oc2cc(O)ccc2c(=O)c1-c1ccc(OC)c(OC)c1`, for which the growth inhibition in assay [1] was 5.95%; in assay [2], -1.7%; in assay [3], 16.3%; in assay [4], 3.45%; in assay [5] it was 4.65%; in assay [6] it was 11.8%.
In the case of `Cn1c(=O)[nH]c(=O)c2nc(-c3ccccc3)cnc21`, the growth inhibition in assay [1] is -11.9%; in assay [2], 12.3%; in assay [3], 2.55%; in assay [4] it was -13.6%; in assay [5], -2.7%; in assay [6], -0.65%.
For the compound `COc1cc(NC(C)=O)c2c(c1)SCC(=O)N2`, the growth inhibition in assay [1] is 3.2%; in assay [2], -34.5%; in assay [3], -3.7%; in assay [4], 5.2%; in assay [5] it was 24%; in assay [6] it was 1.4%.
For the compound `C=C1C(=O)O[C@@H]2C[C@@]3(C)[C@H](O)CCC(=C)[C@@H]3C[C@H]12`, the growth inhibition in assay [1] is -4.65%; in assay [2], 25.1%; in assay [3] it was 3.95%; in assay [4], 17.1%; in assay [5], 19.6%; in assay [6], 5.5%.
Regarding `CCOC(=O)C(CCc1ccccc1[N+](=O)[O-])(CCc1ccccc1[N+](=O)[O-])C(=O)OCC`, the growth inhibition is 12.3% in assay [1]; -0.7% in assay [2]; 6.35% in assay [3]; -9% in assay [4]; 10.7% in assay [5]; 37.7% in assay [6].
Take `O=CC(=O)O`: the growth inhibition is 28.1% in assay [1]; -19.6% in assay [2]; 15.7% in assay [3]; 13.7% in assay [4]; 26.6% in assay [5]; 25.7% in assay [6].
On to `CC1(C)CC(=O)C=C(NCc2ccccc2)C1`, for which the growth inhibition was -0.95% in assay [1]; -2.6% in assay [2]; -8.35% in assay [3]; -24.9% in assay [4]; -19.1% in assay [5]; 11.2% in assay [6].
